“And” between values parts separate entries of the source, which are not always exact repeats. Equal entries are not always repeated. Structures can show the parent of a compound that is named as a salt. ± gives the standard deviation of the averaged measurements.
System: Molm13
Test: cell viability relative to DMSO control (bortezomib = 0%); higher = less growth inhibition
Conditions: 10 nM; 72 h
Procedure, shortened: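 Each plate's values were converted to percentages by linear regression, taking DMSO-treated cells as 100% and positive-control-treated cells as 0%. These plates were 384-well plates of 679 approved and investigational compounds at a single 10 nM dose, onto which acute myeloid leukemia cells were dispensed at 1000 cells per well in 50 µL for 72 h, in duplicate. Cell viability came from CellTiter-Glo luminescence on an EnVision reader.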

SMILES	cell viability
CCCCCCCCCCCCCCCCn1cc[n+](Cc2ccccc2)c1C	124 ± 5.5%
COc1cc(N2CCC(N)CC2)ccc1Nc1ncc(Cl)c(-c2c[nH]c3ccccc23)n1	86 ± 2.5%
C[C@@H]1O[C@@H](Oc2cc(O)c3c(=O)c(O[C@@H]4O[C@@H](C)[C@H](O)[C@@H](O)[C@H]4O)c(-c4ccc(O)cc4)oc3c2)[C@H](O)[C@H](O)[C@H]1O [Kaempferitrin]	114 ± 10%
COC(=O)c1ccc2c(c1)NC(=O)/C2=C(\Nc1ccc(N(C)C(=O)CN2CCN(C)CC2)cc1)c1ccccc1	87.7 ± 22%
CC(=O)c1cnc2ccc(-c3cc(Cl)c(O)c(Cl)c3)nc2c1N[C@H]1CC[C@H](CN(C)C)CC1	95.1 ± 17%
CCc1cncnc1N1CCN(Cc2nc3ccc(C(F)(F)F)cc3[nH]2)CC1	106 ± 32%
COc1c(C)c(C(=O)c2ccc(N)c(C(=O)O)c2)n2ccccc12	107 ± 23%
CNC(=O)c1cc(Oc2ccc(NC(=O)Nc3cc(C(C)(C)C)nn3-c3ccc4ncccc4c3)c(F)c2)ccn1 [DCC-2036 (Rebastinib)]	95.7 ± 1.2%
C[C@@H]1CN(C(=O)c2ccc(NC(=O)c3cc(O[C@H](C)c4c(Cl)ccc(F)c4Cl)c(N)nn3)cc2)C[C@H](C)N1 [Ensartinib]	127 ± 20%
FC(F)(F)c1ccc(CNc2ccc(Cc3c[nH]c4ncc(Cl)cc34)cn2)cc1	112.2 ± 0.43%
C=CCc1ccc(O)c(-c2ccc(O)c(CC=C)c2)c1 [Honokiol]	105 ± 5.5%
CN(C)C[C@@H]1CCn2cc(c3ccccc32)C2=C(C(=O)NC2=O)c2cn(c3ccccc23)CCO1 [Ruboxistaurin hydrochloride]	90 ± 7.3%
CN(C)CCOc1ccc(-c2nc(-c3ccncc3)c(-c3ccc4c(c3)CC/C4=N\O)[nH]2)cc1	103 ± 23%
O=C(NC[C@H](O)CO)c1ccncc1Nc1ccc(I)cc1F	91.6% and 95%
CN1CC(O)C2=C/C(=N/NC(N)=O)C(=O)C=C21 (stereo not given) [Carbazochrome]	93.7 ± 20%
Cc1cc(Nc2cc(N3CCN(C)CC3)nc(/C=C/c3ccccc3)n2)n[nH]1	89.6 ± 1.1%
CN(C)C(=O)c1cc2cnc(Nc3ccc(N4CCNCC4)cn3)nc2n1C1CCCC1	113 ± 12%
N#CC(c1ccnc(OCc2ccc(CN3CCOCC3)cc2)n1)c1nc2ccccc2s1 (stereo not given)	107 ± 20%
NC(=O)c1ccc2nc(-c3ccc(Oc4ccc(Cl)cc4)cc3)[nH]c2c1	100 ± 13%
O=C(NCCO)c1cccc(-c2cc(Nc3ccc(OC(F)(F)F)cc3)ncn2)c1	98.72 ± 0.31%

SMILES	cell viability
CCN1CCN(c2ccc(Nc3cc(N(C)C(=O)Nc4c(Cl)c(OC)cc(OC)c4Cl)ncn3)cc2)CC1	110 ± 17%
CNc1nc(-c2ccc3c(N)n[nH]c3c2)cc(N2C[C@@H](C(=O)NC3CCCCC3)CC[C@H]2C)n1	112 ± 2.6%
CN1CCN(c2ccc(C(=O)Nc3cc(-c4cccc(NS(=O)(=O)c5ccccc5)c4)[nH]n3)cc2)CC1	61.4 ± 18%
Nc1cc(C(F)(F)F)c(-c2cc(N3CCOCC3)nc(N3CCOCC3)n2)cn1 [BKM120 (NVP-BKM120, Buparlisib)]	93.7 ± 4.8%
CC(C)n1nc(-c2ccc3oc(N)nc3c2)c2c(N)ncnc21	89.4 ± 12%
CC(=O)c1c(C)c2cnc(Nc3ccc(N4CCNCC4)cn3)nc2n(C2CCCC2)c1=O	89.3% and 111%
COc1cc2ncnc(Oc3ccc(CC(=O)Nc4cnn(C(C)C)c4)cc3)c2cc1OC	24.8 ± 4.2%
C[C@@H]1O[C@@H](OC[C@H]2O[C@@H](Oc3c(-c4ccc(O)c(O)c4)oc4cc(O)cc(O)c4c3=O)[C@H](O)[C@@H](O)[C@@H]2O)[C@H](O)[C@H](O)[C@H]1O [Rutin]	103 ± 1.5%
Oc1cc(-c2nc(-c3ccccc3)[nH]c2-c2ccncc2)ccc1Cl	105 ± 34%
C[C@@H]1O[C@@H](O[C@@H]2[C@@H](O)[C@H](OCCc3ccc(O)c(O)c3)O[C@H](CO)[C@H]2OC(=O)/C=C/c2ccc(O)c(O)c2)[C@H](O)[C@H](O)[C@H]1O [Verbascoside]	89.4 ± 1.9%
CNC(=O)c1ccccc1Nc1nc(Nc2ccc(N3CCNCC3)cc2)ncc1Cl	17.4 ± 13%
Cc1cc(C(C)Nc2ccccc2)c2nc(N3CCOCC3)cc(=O)n2c1 (stereo not given)	106 ± 18%
NC(=O)c1ncn([C@@H]2O[C@H](CO)[C@@H](O)[C@H]2O)c1N [AICAR (Acadesine)]	110 ± 7.6%
C=CC(=O)Nc1cccc(C)c1Nc1ncc2cc(-c3c(Cl)c(OC)cc(OC)c3Cl)ccc2n1	112 ± 22%
CN(C)S(=O)(=O)c1ccc2c(c1)/C(=C/c1cc3c([nH]1)CCCC3)C(=O)N2	113 ± 3.4%
COc1cc2/c(=N/c3ccc(Br)cc3F)nc[nH]c2cc1OCC1CCN(C)CC1 [Vandetanib (ZD6474)]	116 ± 22%
Cc1cc(N)c2ccccc2[n+]1CCCCCCCCCC[n+]1c(C)cc(N)c2ccccc21 [Dequalinium chloride]	92.3 ± 15%
O=C(O)c1ccc2nc(-c3ccccc3)c(-c3ccccc3)nc2c1	98.2 ± 15%
CCN1CCN(Cc2ccc(C(=O)Nc3ccc(C)c(Oc4ccc5c(c4)CC(=O)N5)c3)cc2C(F)(F)F)CC1	110 ± 13%
Cc1cc(O)c2c(c1)C(=O)c1cccc(O)c1C2=O [Chrysophanic Acid]	93.1 ± 1.7%
